According to ChEMBL document CHEMBL3988442, “University of Dundee, Small-Polar-MMV Screening Library” (2021):
The whole screen tested about 48,000 compounds, of which about 13,000 (27%) showed an effect of 50% or more. This is one part of the list.

System: Wolbachia pipientis
Assay: Anti-Wolbachia Cell-Based Screen
Format: functional
Design: scale not given: in the data most compounds retested in dose-response had high values
Conditions: 5 µM

| Structure (SMILES) | Percent Effect [%] |
| --- | --- |
| CN(C)C(=O)N1CCCC(C(=O)N(C)Cc2cnc(N)nc2)C1 (stereo unspecified) | 11.15 |
| CCc1ccc(C(COC)NC(=O)c2ccc(O)nc2)o1 (stereo unspecified) | -6.31 |
| O=C(c1ccc2ccccc2c1)C1CCCN(C(=O)Cn2cnnn2)C1 (stereo unspecified) | -17.21 |
| CCC1CN(C(=O)c2cnc(-c3cnn(C)c3)s2)CCO1 (stereo unspecified) | -21.53 |
| CCNC(=O)N1C[C@@H]2OCC(=O)N(CC3CC3)[C@@H]2C1 | -6.422 |
| CN(C)Cc1nn(C)c2c1CN(S(=O)(=O)c1ccccc1F)C2 | 3.844 |
| OC(CN1CCCCc2ccccc21)Cn1cccn1 (stereo unspecified) | -5.145 |
| Nc1nc2c(c(NCc3ccncc3)n1)CCCC2 | -16.82 |
| O=C(Nc1cnc(Oc2ccccc2F)nc1)C1CC1 | -9.559 |
| CN1CCN(CC2CC2)C(=O)c2cnc(N3CCC(CO)CC3)nc21 | 85.31 |
| Cc1ccc(NC(=O)CN2CCOCC2)c(F)c1 | 133.3 |
| Cc1cc(C)cc(S(=O)(=O)NCC2CNCCOC2)c1 (stereo unspecified) | 5.985 |
| Cc1nsc(NC(=O)NC2(CN3CCOCC3)CCCC2)n1 | -3.665 |
| O=C(CCc1ccccc1)N1CCC(N2CCNC2=O)CC1 | 0.2283 |
| CN(C)CCn1ccnc1C1CCCN(C(=O)CCc2cccnc2)C1 (stereo unspecified) | -16.88 |
| Cc1ccc(S(=O)(=O)NC[C@H]2OC[C@@H](NCc3ccncc3)[C@@H]2O)cc1 | -4.658 |
| COc1ccc(Cl)cc1NCC(=O)N(Cc1ccccn1)C1CC1 | -7.935 |
| Cc1cccc(CN2CC3(CCN(S(=O)(=O)C4CC4)CC3)OCC2=O)n1.O=C(O)C(F)(F)F | 102.5 |
| Cn1cnc(S(=O)(=O)N2CCO[C@H]3[C@@H](OCC4CC4)CC[C@@H]32)c1 | -7.379 |
| Cc1cccc(C)c1NC(=O)c1cc(S(N)(=O)=O)c(C)o1 | 102.4 |
| COCC(=O)N1CCC2(CC1)COc1ccccc1S(=O)(=O)N(C)C2 | 78.61 |
| CCc1ccccc1OCCN1C[C@@H](NS(C)(=O)=O)[C@H](C(C)C)C1 | 0.8676 |
| CCc1n[nH]c(C2CN(C(=O)c3ncoc3CC)CCO2)n1 (stereo unspecified) | 97.1 |
| CC(=O)NCCC(=O)NCc1cccnc1-n1cnc2ccccc21 | -3.508 |
| Cc1cc(NC(=O)C2CCCN(C(=O)NCC(C)C)C2)ccn1 (stereo unspecified) | 89.55 |
| CS(=O)(=O)NCC(=O)NCc1cccnc1-n1cnc2ccccc21 | 9.043 |

| Structure (SMILES) | Percent Effect [%] |
| --- | --- |
| CC(NC(=O)NCC1(c2ccc(F)cc2)CCC1)c1nncn1C (stereo unspecified) | -3.695 |
| COc1cc(C(=O)N2CCCC2CC(=O)c2cnn(C)c2)ccc1F (stereo unspecified) | -15.51 |
| Cc1cc(=O)n(CC(=O)NCC2CCCO2)c(-c2ccc(F)cc2)n1 (stereo unspecified) | 12.17 |
| Cc1cc(N2CCC(CO)(CC3CCCCO3)CC2)nc2ccccc12 (stereo unspecified) | -15.69 |
| Cn1ncnc1NCc1ccc(Br)cc1 | 79.22 |
| COc1ccc(CN(C)[C@@H]2CN(C(=O)c3cccnc3)C[C@H]2O)cc1 | 87.24 |
| CCN(C)C1CCCc2nc(C)sc21 (stereo unspecified) | -11.76 |
| COCCC1COC2(CCN(C(=O)C3CCCC3)CC2)C1 (stereo unspecified) | -1.347 |
| CCOc1cccc2c1OCC(C(=O)NS(=O)(=O)c1cncc(Br)c1)=C2 | 125.8 |
| COCCC(=O)N1CCC2(CCN(Cc3ccc(C)cc3)CC2)C1.O=C(O)C(F)(F)F | -24.32 |
| CN(C)c1ncccc1CNC(=O)N(Cc1ccccc1F)C1CC1 | 8.051 |
| Cc1sc2nc(C(F)(F)F)nc(N3CCCN(C)CC3)c2c1C | 3.641 |
| CC(C)c1ccc(-c2nnn(CCNS(C)(=O)=O)n2)cc1 | -15.95 |
| CC(C)NC(=O)C1CN(C(=O)Nc2ccccc2)CC12CCOCC2 (stereo unspecified) | 0.6544 |
| Cc1[nH]c2c(F)cccc2c1CC(=O)N1CCCC(N)CC1 (stereo unspecified) | -2.417 |
| CC(C)c1csc(C2CCCN(C(=O)c3ncccn3)C2)n1 (stereo unspecified) | 1.009 |
| Cc1cnc(N2CCC3(CCCN(c4ccc(C)nn4)C3)C2)nc1 (stereo unspecified) | -1.521 |
| COCCc1nc(CN2CC(C)(c3ccccc3)CCC2=O)no1 (stereo unspecified) | -5.62 |
| CC(C)Nc1nc2c(s1)C(=O)CN(C(=O)NCc1ccccc1)C2 | 95.64 |
| CC(C)NC(=O)C1CN(C(=O)N2CCCC2)CC12CCOCC2 (stereo unspecified) | -8.761 |
| Cc1cc(C)n(C2CN(CC(O)c3ccc(F)cc3)C2)n1 (stereo unspecified) | -3.479 |
| CCC1CN(C(=O)COc2ccc(NC(C)=O)cc2)CCO1 (stereo unspecified) | -18.64 |
| CC(C)Cc1cc(C(=O)N2CCC(N3CCCC3)CC2)cc(O)n1 | 3.394 |
| O[C@H]1CN(Cc2ccnc(N3CCCC3)n2)CC[C@@]12CCCO2 | 120.1 |
| O=C(NCCCn1cncn1)N1CCCC(N2CCCC2)C1 (stereo unspecified) | -12.43 |
| CC(C)NC(=O)N1CCN(CC2CC2)c2ncccc2C1.O=C(O)C(F)(F)F | -7.83 |

| Structure (SMILES) | Percent Effect [%] |
| --- | --- |
| Cc1cc(C(=O)N2CCCC(C)C2)ccc1NCc1nc(C(C)C)no1 (stereo unspecified) | 111.7 |
| Nc1nnc(CCNc2ncnc3c2CCN(C(=O)C2CC2)C3)s1 | -2.758 |
| CNc1cc(C)nc(C2CN(Cc3cc[nH]n3)CCO2)c1 (stereo unspecified) | -11.69 |
| Cc1cncc(C2CCCN(Cc3cccn3C)C2)n1 (stereo unspecified) | 4.46 |
| CNC(=O)[C@@H]1C[C@@H](NC(=O)CSc2ccccc2)CN1C1CCOCC1 | 0.9976 |
| Cc1c(C(=O)N2CCCC(n3nnc4cc(F)ccc43)C2)cnn1C (stereo unspecified) | 103.4 |
| Cc1ccc(CN(C)C(=O)C(C)n2ccnc2C(C)C)o1 (stereo unspecified) | 90.15 |
| Cc1ccc(C(C)NCCc2nccn2Cc2ccccc2)o1 (stereo unspecified) | -3.119 |
| CNC(=O)Cc1ccc(-n2ccnc2-c2ccc(C(=O)O)s2)cc1 | -11.42 |
| CNC(=O)[C@H]1C[C@@H]2CN(S(=O)(=O)c3cccc(F)c3)C[C@@H]2N1C.O=C(O)C(F)(F)F | -6.312 |
| COc1cc(N2C[C@@H]3COC[C@]3(COc3ccccn3)C2)ncn1.O=C(O)C(F)(F)F.O=C(O)C(F)(F)F | 106 |
| Cc1ccc(CNC(=O)CN(C)CC2CCN(CCO)CC2)s1 | -11.99 |
| O=C(NCCNc1ncccn1)c1ccc(OCc2ccccc2)nc1 | -6.041 |
| Cc1noc(CCCC(=O)Nc2cc(C(F)(F)F)c[nH]c2=O)n1 | 11.68 |
| O=C(O)C1(n2ccnc2)CCN(Cc2ccc3occc3c2)CC1 | -4.381 |
| CC(=O)N1CCCC1c1cccc(Cc2ccccc2Cl)n1 (stereo unspecified) | 110.5 |
| Cc1cc(C)nc(N(C)CCn2ccnc2C)n1 | 70.85 |
| COc1cccc2c1OCC(C(=O)NCCn1nc(C)c(Cl)c1C)C2 (stereo unspecified) | -38.77 |
| CNC(=O)C1CN(C)CCN1c1nc(C)cc(C)n1 (stereo unspecified) | 94.41 |
| Cc1cccc(CC(=O)N2CCN(c3nccn3C)CC2)c1.Cl | 119.3 |
| CNC(=O)Cc1ccc(NC(=O)NCc2nc(C)sc2C)cc1 | 5.733 |
| Cc1nc(C)c(C(=O)N2Cc3ccccc3OCC2Cn2ccnc2)o1 (stereo unspecified) | -31.31 |
| CC(C)(C)C(=O)NCCn1ccc(-c2ccncc2)n1 | -1.821 |
| C[C@@H]1CN(C(=O)C2(Cn3cccn3)CC2)C[C@@]1(O)C1CCC1 | 109.7 |
| CCc1noc(C)c1C(=O)N1CCCC1Cn1nc(C)cc1C (stereo unspecified) | -1.879 |
| CCOCc1cnc2n1CCN(Cc1nc(C)cs1)C2C.O=C(O)C(F)(F)F (stereo unspecified) | -1.73 |

| Structure (SMILES) | Percent Effect [%] |
| --- | --- |
| Cc1[nH]c(-c2ccccc2)nc1C(=O)N1CCC2(CCCO2)CC1 | -0.5796 |
| Cc1nc(CN(C)C2CCN(CC(=O)N(C)CCC#N)C2)no1 (stereo unspecified) | -8.122 |
| COc1ccc(CNC(=O)NC2CCN(CC3CCCC3)CC2)cn1 | 15.19 |
| Cn1nc(C2CN(S(C)(=O)=O)C2)c2nccnc21 | 134.2 |
| CCOCCN1CCN(CC(=O)NC2(C#N)CCCC2)CC1C (stereo unspecified) | 0.8038 |
| N#CC1C(=O)Nc2c(cnn2C2CCCC2)C12CCCCC2 (stereo unspecified) | 30.08 |
| CC(C)C(=O)N1CCN(CC(O)c2cc(Cl)ccc2Cl)CC1 (stereo unspecified) | 10.47 |
| CCc1cc(NC(=O)N2CCC(Oc3cccnc3)C2)n(C)n1 (stereo unspecified) | -19.7 |
| CN(Cc1ccc2c(c1)OCCO2)C(=O)Cn1cccnc1=O | 7.904 |
| Cc1ccc(CCCC(=O)N(C)CCN2CCOCC2)cc1 | -4.729 |
| Cc1noc(NCc2ccc(F)cc2F)n1 | 23.53 |
| CC(C)N(C)S(=O)(=O)N1CCN(Cc2ccco2)CC1 | -10.02 |
| Cn1c(=O)c2cc(C(=O)NCc3ccncc3)ccc2n(C)c1=O | 119.1 |
| CCCC(C)CS(=O)(=O)NCc1cccnc1N(C)C (stereo unspecified) | 13.21 |
| Cn1[nH]c(C2CCC2)c(-c2ccc3c(c2)OCO3)c1=N | 9.847 |
| Cc1csc2ncc(-c3ccnc(NC4CCOCC4)n3)c(=O)n12 | 88.01 |
| O=C1CC2(CCN(c3nncs3)C2)CN1c1ccc2c(c1)OCCO2 (stereo unspecified) | 105.6 |
| CC(=O)c1cnc(NCCN2CCCC(c3ccccc3)C2)nc1C (stereo unspecified) | 111.1 |
| COC(=O)N1CCCC(C(=O)Nc2ccccc2CN2CCCC2)C1 (stereo unspecified) | 22.7 |
| c1ccc(-n2ccc(CN3CCCCC3Cn3cncn3)n2)cc1 (stereo unspecified) | 140.8 |
| CC1CN(Cc2cccc(C#N)c2)CCN1c1ccc2nncn2n1 (stereo unspecified) | -2.779 |
| COCCN(C)CC1CCCN1S(=O)(=O)c1cccc(F)c1F (stereo unspecified) | -7.612 |
| COc1ccc2c(c1)CCN(Cc1cscn1)CC2 | -16.58 |
